This test deals with CAMK2G. Conditions: concentration: 1 μM, replicates: in singlicate; n = 1.
With `Oc1ccc2ncnc(Nc3ccc(OCc4ccccc4)cc3)c2c1` [GI262866], the “%Inh” value was found to be 2%.
Take `FC(F)(F)c1ccc(-c2cc(-c3c[nH]nc3-c3ccccn3)ccn2)cc1` [GW599550]: the “%Inh” value turned out to be 27%.
In the case of `CCc1nc(-c2cccc(C)c2)c(-c2ccnc(NC(=O)c3ccccc3)c2)s1`, the “%Inh” value is reported as 10%.
The value for `CN1c2ccc(-c3ccc(C(=O)NCCO)cc3)cc2-c2[nH]ncc2S1(=O)=O` was 21%; that for `O=C(c1ccc(-c2cc(-c3c[nH]nc3-c3ccccn3)ccn2)cc1)N1CCCC1` [GW792479] was 56%.
Consider `COc1ccc(-c2oc3ncnc(N)c3c2-c2ccc(OC)cc2)cc1` [SB-589132], for which the “%Inh” value is given as 2%.
Regarding `CCc1nc(-c2cccc(N(C)S(=O)(=O)c3ccccc3)c2)c(-c2ccnc(Nc3ccc(N4CCN(C(C)=O)CC4)nc3)n2)s1` [GSK1645895], the “%Inh” value stood at 37%.
Regarding `Fc1cccc(COc2ccc(Nc3ncnc4cc[nH]c34)cc2Cl)c1`, the “%Inh” value is 11%.
Turning to `Cl.c1ccc(Cn2ncc3cc(Nc4ncnc5ccccc45)ccc32)cc1` [GW273749], the “%Inh” value was found to be 25%.
Turning to `COC(=O)c1cccc(NC(=O)NCCNc2ccnc(Nc3ccc(F)cc3)n2)c1` [GSK1379883], the “%Inh” value is listed as 17%.
With `Cl.c1ccc(Cn2ccc3cc(Nc4ncnc5ccccc45)ccc32)cc1` [GW275568], the “%Inh” value turned out to be 27%.
Take `COc1ccc(Nc2nccc(N3CCC(NC(=O)c4cccc(NC(C)=O)c4)C3)n2)cc1` (centres unmarked) [GSK1379732]: the “%Inh” value is listed as 26%.
For the compound `Nc1nccc2scc(-c3ccc4c(c3)CCN4C(=O)Cc3cc(F)ccc3F)c12` [GSK2587663], the “%Inh” value is on record as 23%.
As for `Fc1ccc(Nc2nccc(-c3c(-c4ccc(Cl)cc4)nn4ncccc34)n2)cc1F` [GW829058], the figure is 2%; as for `CS(=O)(=O)CCNCc1ccc(-c2ccc3ncnc(Nc4ccc(OCc5ccccc5)c(Cl)c4)c3c2)o1.Cl` [GW574783], 11%; as for `Cn1ccc2ncnc(Oc3ccc(NC(=O)Nc4cccnc4)c(Cl)c3)c21`, 19%.
As to `COc1ccc(NC(=O)c2ccc(-c3cc(-c4nnc(C)o4)ccc3C)cc2)cc1` [GW595885], the “%Inh” value came to 8%.
Regarding `NC(=O)c1sc(-n2cnc3ccccc32)cc1OCc1ccccc1F` [GSK1024306], the “%Inh” value is 14%.
On to `Fc1ccc(-c2ncn(CCCNCc3ccccc3)c2-c2ccncc2)cc1`, for which the “%Inh” value was 0%.
With `CCC(CC)(CC)n1cnc2c(N)ncnc21` [SKF-97620], the “%Inh” value is listed as 0%.
For the compound `N#Cc1ccc(Oc2ccc(Nc3ncnc4cc[nH]c34)cc2Cl)cc1`, the “%Inh” value is 10%.
`O=C(Nc1n[nH]c2nc(-c3ccco3)c(Br)cc12)c1ccc(CN2CCCC2)cc1.O=C(O)[C@H](O)[C@@H](O)C(=O)O` [SB-742352]: the “%Inh” value worked out at 0%.
Consider `O=C(NCCCN1CCCC1=O)c1cnc(NCc2cc(Cl)ccc2Cl)nc1NC1CCNCC1`, for which the “%Inh” value was 0%.
Take `O=C(Nc1ccccc1)Nc1ccc(Oc2ccc3nccn3n2)cc1`: the “%Inh” value turned out to be 14%.
On to `CCCc1ccc(S(=O)(=O)NC2CCN(c3ccnc(Nc4ccc(OC)cc4)n3)C2)cc1` (centres unmarked) [GSK1379737], for which the “%Inh” value stood at 4%.
As for `COC(=O)c1c(-c2ccccc2)c2cc(Cl)ccc2c(=O)n1Cc1ccc(S(C)(=O)=O)cc1`, the figure is 9%; as for `CC(C)N1CCC(n2cnc(-c3ccc(F)cc3)c2-c2ccnc(N)n2)CC1` [SB-223132], 4%; as for `Nc1n[nH]c2nnc(-c3ccccc3)cc12` [SB-517389], 0%.
For `C[C@H]1CC[C@@H](C(=O)Nc2ccccc2)CN1c1cc(-c2ccc3c(N)n[nH]c3c2)nc(N)n1` [GSK2283293], the “%Inh” value is recorded as 16%.
The value for `CN1CCC(n2cnc(-c3ccc(F)cc3)c2-c2ccnc(NC3CCNCC3)n2)CC1` [SB-229482] was 0%.
For the compound `Fc1cccc(COc2ccc(Nc3ncnc4sc(-c5ccc[nH]5)cc34)cc2Cl)c1` [GW707818], the “%Inh” value amounted to 0%.
Consider `O=C(Nc1ccccc1F)NC1CCN(c2ccnc(Nc3ccc(F)cc3)n2)C1` (centres unmarked) [GSK1379722], for which the “%Inh” value is on record as 12%.
For the compound `Clc1ccc(-c2cc(-c3c[nH]nc3-c3ccccn3)ccn2)cc1` [GW681251], the “%Inh” value is 8%.
As for `COc1cc2ncnc(Nc3ccc(OCc4ccccc4Br)c(Cl)c3)c2cc1OC.Cl` [GI261590], the figure is 14%.
As to `Cl.Cl.c1ccc(-c2cc3ccncc3cc2OC2CCNCC2)cc1` [GSK1122999], the “%Inh” value was 20%.

The values above are taken from paper PMC5540273 (PLoS ONE, 2017).
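Also: KINOMEscan kinase panel screen.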
